Assay outcomes: PubChem BioAssay, several laboratories
Most compounds without a hit are left out; they make up all but 1.3% or so of the library.
EBV gp42 inh: inhibitors of Epstein-Barr virus glycoprotein 42; Q1HVG2; Fluorescence polarization binding assay, mP read-out; inhibition, % (tested at 21.74 µM); 220,000 compounds, 0.42% hits; AID 1085; in the data active means inhibition above about 50%
BCLXL inh: Bcl-xL (human) inhibition; Q07817; 320,000 compounds, 0.7% hits; inhibition, % at 10.9 µM; AID 2129; GST-Bcl-xL / FITC-Bim BH3 peptide fluorescence polarization;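 active means inhibition above the mean of all tested compounds plus 3 SD, cutoff set per campaign, cut at about 30% in these data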;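 further: inhibitors lower millipolarization by displacing the labeled peptide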
MEX-5 binding: C. elegans MEX-5 TCR-2 RNA binding activity; activity score (negative = inhibition of binding), % at 10 µM; 300,000 compounds, 0.38% hits; MEX-5/FITC-TCR2 RNA binding, fluorescence polarization; active compounds read low; Q9XUB2;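 active means inhibition past about -25% in most replicates, and total fluorescence under double the plate's negative control median, limit read from the data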
Target sequence (Q9XUB2 whole entry, looked up): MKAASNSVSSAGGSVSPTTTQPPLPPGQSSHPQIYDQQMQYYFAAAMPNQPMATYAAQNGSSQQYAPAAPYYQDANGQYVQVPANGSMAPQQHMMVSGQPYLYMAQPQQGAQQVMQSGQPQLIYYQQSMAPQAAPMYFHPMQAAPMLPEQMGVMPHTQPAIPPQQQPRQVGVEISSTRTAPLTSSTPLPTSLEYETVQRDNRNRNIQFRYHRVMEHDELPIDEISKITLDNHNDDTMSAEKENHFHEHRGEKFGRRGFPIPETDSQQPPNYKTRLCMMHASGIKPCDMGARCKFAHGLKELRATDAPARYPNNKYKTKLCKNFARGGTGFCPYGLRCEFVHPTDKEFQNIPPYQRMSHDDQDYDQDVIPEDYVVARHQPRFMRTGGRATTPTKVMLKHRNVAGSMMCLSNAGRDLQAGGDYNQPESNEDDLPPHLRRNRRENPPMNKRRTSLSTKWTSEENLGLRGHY
MCL1 BIM primary: inhibitors of human MCL1 binding to BIM-BH3 peptide; GST-MCL1 / FITC-Bim-BH3 fluorescence polarization; AID 2057; Q07820; 320,000 compounds, 0.68% hits; inhibition, % at 10.9 µM;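 active means inhibition above the mean inhibition of all tested compounds plus 3 SD, set per campaign, cut at about 40% in these data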;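 further: higher means more loss of mP so more displacement of Bim peptide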
GLD-1 TGE inh: GLD-1-TGE RNA interaction inhibition (C. elegans); purified GLD-1 + fluorescein TGE RNA, fluorescence polarization; inhibition, % at 5.96 µM; 320,000 compounds, 0.44% hits; AID 2280;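 active means percent inhibition above a per-plate cutoff, the plate mean of test compounds plus 3 SD, cut at about 30% in these data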
GLD1 RNA confirm: GLD-1 TGE RNA interaction inhibition, confirmation | shares compounds with GLD-1 TGE inh | GLD-1/FL-TGE RNA fluorescence polarization, biochemical | inhibition, % at 5.96 µM | 550 compounds, 10% hits;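 active means average inhibition across triplicates above the hit cutoff set in the primary screen, cut at about 32% in these data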
Numbers stand for hits.

`COc1ccc(C2C(C#N)=C(N)OC3=C2C(=O)CC(C)(C)C3)c([N+](=O)[O-])c1OC` (stereo unspecified) gave EBV gp42 inh inactive, BCLXL inh inactive, MEX-5 binding inactive, MCL1 BIM primary inactive and GLD-1 TGE inh inactive.
For CCOC(=O)C1CCN(c2cc3c(cc2NC(=O)c2ccc(OC)c(OC)c2)n(C)c(=O)n3C)CC1 the results were BCLXL inh inactive, MEX-5 binding inactive, MCL1 BIM primary inactive and GLD-1 TGE inh inactive.
For CCOc1cc(CNCc2cccs2)cc(Br)c1OCC the results were EBV gp42 inh inactive, BCLXL inh inactive, MEX-5 binding inactive, MCL1 BIM primary inactive, GLD-1 TGE inh 37 and GLD1 RNA confirm inactive.
CC(=O)c1ccc(N(CC(=O)NC2CCS(=O)(=O)C2)S(=O)(=O)c2ccc(Cl)cc2)cc1 (stereo unspecified) was read as BCLXL inh inactive, MCL1 BIM primary inactive and GLD-1 TGE inh inactive.
For O=C(NCc1nc2ccccc2[nH]1)C1=C[C@@H](C2CCCCC2)C[C@@H](OCCCCO)O1 the results were EBV gp42 inh inactive, BCLXL inh inactive, MEX-5 binding inactive, MCL1 BIM primary inactive, GLD-1 TGE inh 85 and GLD1 RNA confirm inactive.
Screening CC1CC(C)CN(C(=S)Nc2ccc(SC(F)F)cc2)C1 (stereo unspecified) returned EBV gp42 inh inactive, BCLXL inh inactive, MEX-5 binding inactive, MCL1 BIM primary inactive, GLD-1 TGE inh 43 and GLD1 RNA confirm inactive.
Screening O=C(NCCOc1ccc(Cl)cc1)c1ccc2ccccc2n1 returned EBV gp42 inh inactive, BCLXL inh inactive, MCL1 BIM primary inactive, GLD-1 TGE inh 54 and GLD1 RNA confirm inactive.
Screening C=CCn1c(CCNC(=O)c2cccs2)nnc1SCC(=O)c1ccc(Cl)cc1 returned EBV gp42 inh inactive, BCLXL inh inactive, MEX-5 binding inactive, MCL1 BIM primary inactive, GLD-1 TGE inh 85.5 and GLD1 RNA confirm inactive.
Screening CC1C2(C)OCC(C#N)(C(=N)O2)C1(C#N)C#N (stereo unspecified) returned EBV gp42 inh inactive, BCLXL inh 32.1, MEX-5 binding inactive, MCL1 BIM primary inactive, GLD-1 TGE inh 35.5 and GLD1 RNA confirm inactive.
Cc1c(O)ccc2cc(S(=O)(=O)c3ccccc3)c(=O)oc12 was read as BCLXL inh 37.5, MEX-5 binding inactive, MCL1 BIM primary inactive, GLD-1 TGE inh 33.9 and GLD1 RNA confirm 48.9.
Screening C[C@@H]1CC(=O)[C@H]2CC(CO)=CCC[C@@H]2[C@@]1(C)CC/C(=C/CO)CO returned BCLXL inh inactive, MCL1 BIM primary inactive, GLD-1 TGE inh 80 and GLD1 RNA confirm inactive.
`CCN(Cc1ccccc1)C(=O)CCS(=O)(=O)c1ccc2c(c1)n(C)c(=O)c(=O)n2C` gave BCLXL inh inactive, MEX-5 binding inactive, MCL1 BIM primary inactive, GLD-1 TGE inh 45.8 and GLD1 RNA confirm inactive.
Screening COC(=O)CSc1nc(NC(C)(C)C)nc(N(C)C)n1 returned EBV gp42 inh inactive, BCLXL inh inactive, MEX-5 binding inactive, MCL1 BIM primary inactive and GLD-1 TGE inh inactive.
`COc1ccc(NC(=O)CN(C)S(=O)(=O)c2ccc(Cl)cc2)cn1` gave BCLXL inh inactive, MCL1 BIM primary inactive and GLD-1 TGE inh inactive.
COc1ccc(C)cc1C1=CC(=O)C[C@H](c2ccc(F)cc2)C1 was read as BCLXL inh inactive, MCL1 BIM primary inactive, GLD-1 TGE inh 34.2 and GLD1 RNA confirm inactive.
COc1ccc(CC(=O)Nc2cc(Cl)ccc2C(=O)O)cc1 was read as EBV gp42 inh inactive, BCLXL inh inactive, MEX-5 binding inactive, MCL1 BIM primary inactive and GLD-1 TGE inh inactive.
`COc1cc2c3nnc(-c4ccc(F)cc4)c-3cn(Cc3ccc(C)cc3)c2cc1OC` gave EBV gp42 inh inactive, BCLXL inh inactive, MEX-5 binding inconclusive, MCL1 BIM primary inactive and GLD-1 TGE inh inactive.
For Cc1c(C(=O)Nc2ccc(F)cc2)cn2c(nc3ccccc32)c1C#N the results were EBV gp42 inh inactive, BCLXL inh inactive, MEX-5 binding inactive, MCL1 BIM primary inactive and GLD-1 TGE inh inactive.
For CC(C)(C)c1cc(C(=O)NNC(=O)c2ccc(Cl)cc2)no1 the results were EBV gp42 inh inactive, BCLXL inh inactive, MEX-5 binding inactive, MCL1 BIM primary inactive and GLD-1 TGE inh inactive.
CC(C)CCN(C(=O)CCCSc1nc2ccccc2[nH]1)c1c(N)n(Cc2ccccc2)c(=O)[nH]c1=O was read as BCLXL inh inactive, MEX-5 binding inactive, MCL1 BIM primary inactive, GLD-1 TGE inh 47 and GLD1 RNA confirm 65.
